TSHR antag – blocks TSH signaling through the human TSH receptor. actives 0.2% (n = 330,000). AID 504810. activity change, negative = inhibition, % at 11.5 µM. TSHR-expressing cells, TSH-stimulated cAMP HTRF, 2 h; active compounds read low. P16473;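 active = activity change below a set negative limit, meaning inhibition stronger than a set level, cut at about -70% in these data; inconclusive = activity change between two set negative limits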
Target sequence (P16473 whole entry, looked up): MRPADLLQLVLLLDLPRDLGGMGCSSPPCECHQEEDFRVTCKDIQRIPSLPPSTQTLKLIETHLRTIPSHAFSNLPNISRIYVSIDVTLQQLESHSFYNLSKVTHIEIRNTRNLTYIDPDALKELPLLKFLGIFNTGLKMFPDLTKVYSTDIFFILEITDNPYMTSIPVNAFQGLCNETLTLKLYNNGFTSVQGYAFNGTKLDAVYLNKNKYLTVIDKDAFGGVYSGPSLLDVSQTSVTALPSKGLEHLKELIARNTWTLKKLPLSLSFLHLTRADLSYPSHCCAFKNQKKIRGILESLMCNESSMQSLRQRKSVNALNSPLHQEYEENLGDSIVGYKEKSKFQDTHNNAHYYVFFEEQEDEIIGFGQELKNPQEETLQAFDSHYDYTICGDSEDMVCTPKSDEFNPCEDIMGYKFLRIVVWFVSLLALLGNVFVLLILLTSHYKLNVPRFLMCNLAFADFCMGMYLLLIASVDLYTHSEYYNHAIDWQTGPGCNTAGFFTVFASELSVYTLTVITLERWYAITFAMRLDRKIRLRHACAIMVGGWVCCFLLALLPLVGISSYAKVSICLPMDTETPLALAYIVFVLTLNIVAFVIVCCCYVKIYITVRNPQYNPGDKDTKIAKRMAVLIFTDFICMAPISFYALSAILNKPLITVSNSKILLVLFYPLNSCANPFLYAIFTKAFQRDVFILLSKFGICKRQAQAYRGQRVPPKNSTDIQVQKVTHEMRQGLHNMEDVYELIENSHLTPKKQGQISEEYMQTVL
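TSHR-expressing cells were treated with compounds, then stimulated with TSH at EC80 (4nM final) for 2 hours at 37 deg C. Cellular cAMP was measured by HTRF competition between lysate cAMP and cAMP-d2 for a cryptate-labelled anti-cAMP antibody.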
VP16 counter – Gal4-VP16 reporter inhibition counter-screen. Potency, µM (doses to about 53.6 µM), without a hit: at the top dose activity, negative = inhibition, usual class: inhibitors. AID 2546. Drosophila S2 Gal4-VP16 UAS-luciferase, luminescence, 20 h. actives 3.5% (n = 310,000);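 note: Gal4-VP16 expression switched on by copper sulfate through the metallothionein promoter; potency is the fitted concentration of half-maximal effect; nearly all actives have a fitted effect of over 50% in size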
Coupling enz – counter-screen for Giardia aldolase inhibitors: coupling enzyme system. activity change, negative = inhibition, % at 58.2 µM, hits read low. coupling enzyme system counterscreen, AmpLite Red fluorescence. actives 0.67% (n = 290,000); in the data active = activity change below about -30%
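Fluorescence at 525 nm excitation and 598 nm emission measured inhibition of the coupled detection system without aldolase. Compounds (at 57.5 uM final) were preincubated 10 min at room temperature with coupling enzyme reagent before a 20 min substrate/AmpLite Red step.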
RORg inh – ROR gamma (mouse) transcription inhibition | P51450 | Potency, µM (doses to about 53.6 µM), for the others: at the highest dose activity change, negative = inhibition, actives largely listed as inhibitors | Drosophila S2 Gal4-RORgamma UAS-luciferase reporter, 20 h | actives 5.4% (n = 310,000); note: potency is the fitted concentration of half-maximal effect; nearly all actives have a fitted effect of over 60% in size
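Stably transfected Drosophila Schneider cells are the test system, with ROR gamma fused to Gal4 and luciferase under UAS control; luminescence is read after 20 hr of 700 uM copper sulfate induction at ambient temperature.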
ELG1 DNA repair – inhibitors of ELG1-dependent DNA repair in HEK293T cells; HEK293T ELG1-luciferase reporter, luminescence, 16 h; DNA damage induced by 5-fluorouridine; actives 2.3% (n = 330,000); Potency, µM (highest dose often 46.1 µM), inactives show top-dose activity change, negative = inhibition, actives largely listed as inhibitors; note: potency is the fitted concentration of half-maximal effect; nearly all actives have a fitted effect of over 55% in size
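5-Fluorouridine DNA damage + compound/DMSO, 2,000 cells/well, 16 h, 37 °C/5% CO2. ONE-Glo, 30 min RT, luminescence. Readout = decrease in reporter signal.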
* marks the source's active call; other numbers are inactive results; ? = inconclusive; / = no result shown; [ ] = remark or other dose. Shown are actives, neighbours in structure and some others; about 8% of the full set was active somewhere. Unless noted, calls come from the whole dose curve; as a rule, active = well fitted curve in the direction sought with a large enough effect; inconclusive = small, poorly fitted or top-dose-only effect, or another doubt; inactive = no such curve, though single readings can be large; an effect the other way counts as inactive or inconclusive. % is set by controls: 0 for no effect and ±100 for the full control effect.

SMILES	TSHR antag	VP16 counter	Coupling enz	RORg inh	ELG1 DNA repair
COc1ccc(NS(=O)(=O)c2ccc(I)cc2)cc1N1CCN(C)CC1	/	-4.5%	3.1	-11.0%	/
CCOc1ccc2nc(NC(=O)c3cccc(-c4cc5ccccc5oc4=O)c3)sc2c1	6.3	11.2µM*	-0.7	11.2µM*	1.1%
O=C(/C=C/c1ccccc1)c1cccs1	/	-5.2%	0.6	22.4µM*	/
CCC(C)c1ccc(NC(=S)NCc2ccccc2OC)cc1 (stereo unspecified)	3.5	8.91µM*	0.8	2.24µM*	?
Cc1ccc(Nc2c(-c3ccccn3)nc3ccc(C)cn23)cc1	-2.9	?	-3.0	12.6µM*	?
CN(C)S(=O)(=O)c1cccc(COC(=O)CCNC(=O)c2ccc([N+](=O)[O-])cc2)c1	-5.0	/	/	/	-0.4%
CC1CN(CCC(=O)Nc2ccccc2F)CC(C)O1 (stereo unspecified)	6.4	-1.2%	2.2	23.7%	-6.5%
CN(CCCC(=O)N1CCCC(C(N)=O)C1)S(=O)(=O)c1ccc(F)cc1 (stereo unspecified)	18.7	4.8%	1.5	10.0%	?
COc1cccc(/C=N/Nc2ccccc2C(=O)O)c1O	-7.6	-25.1%	6.5	?	?
CC1=NN(C(=O)COc2ccccc2)C(O)(c2ccccc2)C1 (stereo unspecified)	6.8	10µM*	1.1	6.31µM*	6.6%
CCCCS/C(N)=N/N=C/c1cc(C)ccc1O	-19.9	5.01µM*	-4.8	5.62µM*	?
NNC(=O)c1cccc(COc2cccc(Br)c2)c1	16.9	?	0.2	12.6µM*	?
CCCNC(=O)C(Cc1ccccc1)NC(=O)c1ccc(C(F)(F)F)cc1 (stereo unspecified)	-4.2	/	/	/	23.3%
Cc1ccc(C)c(OCCC(=O)N(C)CC(=O)Nc2c(C)cccc2C)c1	3.6	/	/	/	-1.4%
Cc1cccc(CNc2cc(-c3cccc(C#N)c3)ncn2)c1	/	12.6µM*	-2.7	-23.7%	/
CNC(=O)c1ccc(NC(=O)Nc2ccccc2)cc1	22.0	17.5%	0.3	10.6%	?
Cc1cccc(C)c1NC(=S)N(Cc1ccccc1)Cc1cccnc1	4.6	11.9%	-1.2	?	?
COP(=O)(OC)OC(c1ccc(Cl)cc1)P(=O)(OC)OC (stereo unspecified)	/	-1.7%	3.8	6.0%	/
Cc1ccc(CS(=O)(=O)c2ccc(C(=O)N3CCCCC3)cc2[N+](=O)[O-])cc1	-4.0	-4.2%	-0.3	-12.5%	-23.3%
O=c1[nH]nc(CNc2ccc(O)cc2)c2ccccc12	-2.4	-24.0%	-49.5*	-43.9%	1.2%
CCCCn1cnc2c(c(-c3ccccc3)c(-c3ccccc3)n2Cc2ccco2)c1=N	-4.1	-22.4%	11.9	-42.2%	?
C=CCc1c(C)nc(C)nc1N/N=C/c1ccc([N+](=O)[O-])cc1	-8.2	-4.4%	-6.9	11.2µM*	?
CCOC(=O)c1c(-c2ccc(C)s2)csc1N	27.5	?	-41.2*	25.8%	-3.1%
O=C(c1ccccc1F)N1CCN(C(=O)C(c2ccccc2)c2ccccc2)CC1	1.0	-11.9%	4.7	-5.2%	1.1%
NC(=O)C1CCN(c2nc(-c3ccc(N4CCCCC4)nc3)cs2)CC1	-4.4	/	/	/	/
SMILES	TSHR antag	VP16 counter	Coupling enz	RORg inh	ELG1 DNA repair
C=CCNC(=S)NNC(=O)c1ccncc1	18.5	-24.7%	-0.1	10µM*	-7.6%
C/C(=N\NC(=O)c1ccc(N/N=C(\C)c2ccncc2)cc1)c1ccncc1	1.2	5.2%	-2.1	-21.5%	23.1µM*
CCCCn1c(NC(=O)c2ccccc2)nc2ccccc21	-9.4	2.24µM*	-14.2	1.12µM*	4.8%
Cc1ccccc1C(=O)Nc1ccnn1C1CCN(C(C)Cc2ccccc2F)CC1 (stereo unspecified)	0.5	2.5%	/	-0.3%	?
N=c1c2c(ncn1CCCO)Oc1ccc3ccccc3c1C2c1ccccc1 (stereo unspecified)	-11.8	0.5%	1.2	-18.1%	?
O=[N+]([O-])c1cccc(/C=C/C=N/Nc2nc(N3CCCCC3)nc(N3CCCCC3)n2)c1	-9.5	-1.2%	1.0	7.94µM*	-1.9%
CCOc1ccc(C(=O)/C=C/c2cc(OC)c(OC)c(OC)c2)cc1	-23.1	0.4%	-2.2	?	?
Cc1ccc(S(=O)(=O)n2cc(-c3ccccc3)c(N)n2)cc1	-4.3	0.3%	-1.9	20.6%	-18.4%
COC(=O)Cn1cc(/C=N/NC(=O)c2ccc(C#N)cc2F)c2ccccc21	13.2	-1.6%	2.2	10µM*	0.2%
CCn1c(COc2ccc(Cl)cc2)nnc1SCc1nc2ccccc2[nH]1	-4.6	?	0.0	11.2µM*	?
O=C(N/N=C/c1cccc([N+](=O)[O-])c1)C(=O)N1CCCCCC1	-2.8	0.4%	/	-0.9%	2.4%
Cc1ccc(C)c(N2N=C(C(=O)Nc3ccccc3N3CCCC3)CCC2=O)c1	31.6	-17.9%	/	-4.8%	?
COc1ccc2nc(NC(=O)c3cccc(OCc4c(C)noc4C)c3)sc2c1	-29.3	?	-1.7	11.2µM*	25.9µM*
N[C@H](Cc1cc(I)c(Oc2ccc(O)c(I)c2)c(I)c1)C(=O)O	/	-2.3%[17 µM]	3.0	-17.6%[16.9 µM]	/
O=C(Nc1ccccc1N1CCCCC1)c1cccs1	7.5	-2.3%	-0.2	-30.6%	-1.3%
CC(C)C[C@H](NC(=O)[C@H](CCCCN)NC(=O)[C@H](CCC(N)=O)NC(=O)[C@H](Cc1cnc[nH]1)NC(=O)[C@H](Cc1cnc[nH]1)NC(=O)[C@@H](N)C(C)C)C(=O)N[C@H](C(=O)N[C@@H](Cc1ccccc1)C(=O)N[C@@H](Cc1ccccc1)C(=O)N[C@@H](C)C(=O)N[C@@H](CCC(=O)O)C(=O)N[C@@H](CC(=O)O)C(=O)N[C@H](C(=O)NCC(=O)N[C@@H](CO)C(=O)N[C@@H](CC(N)=O)C(=O)N[C@@H](CCCCN)C(=O)O)C(C)C)C(C)C	/	-3.5%	0.1	2.1%	/
CCOc1ccc(C(=O)CCN2CCCCC2)cc1	13.6	-8.8%	0.3	33.3%	-4.3%
O=C(CCl)N1CCN(S(=O)(=O)Cc2ccccc2)CC1	-21.0	/	/	/	9.2µM*
Cc1nc(NC(=O)c2ccco2)sc1C(=O)O	-9.4	11.2µM*	-1.4	7.08µM*	3.3%
CCCCOc1ccc(/C=N/Nc2cc(N3CCOCC3)nc(C)n2)cc1	-117.9*	?	-0.4	-108.8%	?
Nc1nc2ccccc2n1/N=C/c1ccc(Br)cc1	-14.9	-2.4%	5.4	-1.9%	?
COCC(=O)N1CCC2(CCCN(Cc3nccs3)C2)CC1	/	7.2%	-1.1	-6.8%	/
Cc1ccc(OCC(=O)N2CCCCC2C)c([N+](=O)[O-])n1 (stereo unspecified)	/	/	/	/	0.0%
Cc1cc(C)c(C#N)c(SCc2nnc(-c3ccccc3)o2)n1	-7.3	?	15.2	?	?
